# Measured values: PubChem BioAssay (NCATS)
# Records with an inconclusive call do not appear. Values without a mark were called inactive. The source made the active and inactive calls. Calls follow the shape of the dose curve; as a rule, active = well fitted cell-killing curve with a large enough effect; inconclusive = small, poorly fitted or top-dose-only effect, or effect the other way; inactive = flat fitted curve, though single readings scatter.
# Tested on: CAOV3
# Assay: Primary qHTS to identify gynecologic anti-cancer compounds using libraries of approved drugs and bioactive compounds (AID 1345084); also: nearly all actives have a fitted effect of over 55% in size
# Conditions: Gynecologic cancer cell panel viability, ATPlite luminescence, 48 h; series mostly up to 57.5 µM; activity change, negative = cytotoxicity: at the top concentration
# Text: National Center for Advancing Translational Sciences [NCATS] Assay Overview: Chemotherapeutic drug responses vary from cancer to cancer and from patient to patient. These variations could be caused by a number of factors including patient genomic background, tumor mutations, tumor heterogeneity, and aspects of drug treatment. Chemotherapeutic drug resistance is also a common issue and can lead to ineffective treatment and patient death. Here we have profiled the cell killing effects of thousands of compounds to characterize the responses in three gynecological cancers, identify cancer-selective compounds, and understand the diversity of responses to these compounds from pan-cancer suppressors to single cell line selective compounds. In this assay, we screened a 7,914 compound drug library that included approved drug and bioactive compounds in six ovarian, three cervical, and […] placental cancer cell lines using the ATPlite assay for cell viability. […] The cervical cancer cell lines included HeLa, Ca Ski, and C-33 A. The placental cancer cell lines included JEG-3. HEK 293T cells were used as the control cell line to determine the selectivity index. ATPlite is a luminescence based assay reliant on the conversion of a luciferase substrate to light in the presence of ATP. As a cytotoxic compound will suppress growth and decrease the number of cells, the concentration of ATP will decrease, and less light signal will be detected in the well.
# Assay Protocol Summary: 1,000 cells in 4 uL of media were dispensed into white, solid bottom 1536-well plates using a Multidrop Combi (Thermo Scientific). The Assay plates were incubated for 16 hours at 37 C with 5% CO2 in assay plates, followed by the addition of 23 nL of DMSO or drug dissolved in DMSO. Each compound was assayed in five concentrations (0.092, 0.46, 2.3, 11.5, and 57.5 uM), using the automated Wako 1536 Pin Tool workstation and incubated at 37 C with 5% CO2 48 hours. 4 uL of ATPlite, the ATP monitoring reagent, was then added to the each well of the assay plates using the Multidrop Combi reagent dispenser followed by incubation for 15 minutes at room temperature. The resulting luminescence was measured using the ViewLux plate reader.
# % is scaled to controls: 0 for no effect and ±100 for the full control effect; potency is read from the fitted curve at half-maximal effect.
Compound,"activity change, negative = cytotoxicity",Potency
O=C1CCCc2c(O)cccc21,-20.2%,–
Cc1ncc(CO)c(CO)c1O,2.67%,–
CC(=O)N(c1onc(C)c1C)S(=O)(=O)c1ccc(N)cc1,11.3%,–
CN(C)CCOC(c1ccccc1)c1ccc(Br)cc1 (stereo not given),-18.4%,–
CN1Cc2cc(C(=O)N3CCC(C4CCNCC4)CC3)ccc2NC(CC(=O)O)C1=O (stereo not given),7.94%,–
O=C1OC2(c3ccccc31)c1cc(I)c(O)c(I)c1Oc1c2cc(I)c(O)c1I,-1.77%,–
CN1N=C(C(N)=O)CCC1=O,7.98%,–
O=P(O)(O)OCC(O)CO (stereo not given),-2.05%,–
Nc1nc2ccccc2n1Cc1ccc(F)cc1,1.87%,–
Cc1ccc(C(=O)C(=O)O)cc1C,11.3%,–
CO/N=C(/C(=O)N[C@@H]1C(=O)N2C(C(=O)O)=C(Cn3nnc(C)n3)CS[C@H]12)c1csc(N)n1,23.7%,–
COC(=O)c1cc(Cl)ccc1OC,19.4%,–
O=C(O)c1ccc(OCCN2CCCCC2)cc1,5.64%,–
NC(=O)NS(=O)(=O)c1ccc(Cl)cc1,10.5%,–
CO[C@@H]1[C@@H](OC)[C@H](C)[C@@](O)(CC(=O)O)O[C@H]1[C@H](C)[C@H]1O[C@@]2(CC[C@@](C)([C@H]3CC[C@@](C)([C@@H]4O[C@@H]([C@H]5O[C@](C)(O)[C@H](C)C[C@@H]5C)C[C@@H]4OC4C[C@H](OC)[C@@H](OC)[C@H](C)O4)O3)O2)C[C@H](O)[C@H]1C (stereo not given in full),–,14.1 µM (active)
COCCc1ccc(OCC2CO2)cc1 (stereo not given),-0.143%,–
NC(=O)COCCN1CCN(C(c2ccccc2)c2ccc(Cl)cc2)CC1 (stereo not given),-5.65%,–
CCc1cc2cc(OC)c(OC)cc2c(Cc2ccccc2)n1,-4.84%,–
CC(=O)OC[C@H]1O[C@@H](OC(C)=O)[C@H](OC(C)=O)[C@@H]1OC(C)=O,20.6%,–
COc1cc(C(=O)NC2CCCNC2)cc(OC)c1OC (stereo not given),0%,–

Compound,"activity change, negative = cytotoxicity",Potency
O=C1CC(c2ccc(Cl)cc2)CC(=O)N1,0%,–
COC(=O)/C=C(/C)N,8.65%,–
Nc1ccc2cc3ccc(N)cc3nc2c1,–,8.91 µM (active)
O=C1CC2(CCCC2)CC(=O)N1CCNCC1COc2ccccc2O1 (stereo not given),9.78%,–
CCOC(=O)C(=O)CCc1ccccc1,8.99%,–
CC(=O)O[C@@H]1C(=O)O[C@@H]2[C@H]1OC(=O)[C@@H]2OC(C)=O,5.58%,–
COc1cc(/C=C/C(N)=O)cc(OC)c1OC,7.83%,–
CN1[C@@H]2CC[C@H]1CC(NC(=O)n1c(=O)[nH]c3ccccc31)C2 (stereo not given in full),5.49%,–
CC(C)(C)c1ccc(C(=O)CCCCl)cc1,-1.57%,–
COc1ccccc1N1CCN(CC(O)COc2cc(OC)c(OC)c(OC)c2)CC1 (stereo not given),5.64%,–
COc1c(C)c2c(c(O)c1C/C=C(\C)CCC(=O)OCCN1CCOCC1)C(=O)OC2,-19.1%,–
CO/N=C(\C(=O)O)c1csc(NC(=O)CCl)n1,15.8%,–
CC(C)C[C@@H]1[C@H](c2ccccc2)OC(=O)N1CCCN1CCCCCC1,-1.21%,–
O=c1[nH]c(=O)n([C@H]2O[C@H](CO)[C@@H](O)[C@@H]2O)cc1/C=C\Br,-7.17%,–
Cc1cccc(C)c1NC(=O)c1ccc(N)cc1,2.7%,–
C/C=C(/C(=C/C)c1ccc(OC(C)=O)cc1)c1ccc(OC(C)=O)cc1,-11.9%,–
Cc1ccc(CCn2c3c(c4cc(Cl)ccc42)CN(C)CC3)cn1,-3.8%,–
CCOC(=O)C(=O)CCCCCCl,-1.1%,–
O=C(c1ccccc1)c1ccccc1,-0.223%,–
CC(C)(C)c1nnc(NS(=O)(=O)c2ccccc2)s1,-0.372%,–
